Screens: PubChem, The Scripps Research Institute Molecular Screening Center
Hits are enriched below; roughly 3.5% of the tested compounds scored in any of these assays.
MITF inh: inhibitors of human MITF. O75030. AlphaScreen MITF homodimerization, bead proximity signal. inhibition, % at 2.6 µM. hit rate 0.91% among 650,000. AID 1259374; in the data active means inhibition above about 50%;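 further: 0% = vehicle wells with protein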
GPR151 activ: human GPR151 activation; Q8TDV0; PathHunter beta-arrestin GPR151 cells, luminescence; activation, % at 11.2 µM; hit rate 1% among 650,000; in the data active means activation above about 4.9%;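 further: 0% = median of compound wells and 100% = cells with positive control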
FBW7 activator: activators of human E3 ligase FBW7 | hit rate 0.13% among 650,000 | normalized activity (activation), % at 26.1 µM | AlphaScreen FBW7–phospho-cyclin E peptide binding, activator screen | Q969H0; in the data active means normalized activity above about 1.9%;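 further: purified mutant Fbw7 with reduced substrate affinity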
Target sequence (Q969H0 whole entry, looked up): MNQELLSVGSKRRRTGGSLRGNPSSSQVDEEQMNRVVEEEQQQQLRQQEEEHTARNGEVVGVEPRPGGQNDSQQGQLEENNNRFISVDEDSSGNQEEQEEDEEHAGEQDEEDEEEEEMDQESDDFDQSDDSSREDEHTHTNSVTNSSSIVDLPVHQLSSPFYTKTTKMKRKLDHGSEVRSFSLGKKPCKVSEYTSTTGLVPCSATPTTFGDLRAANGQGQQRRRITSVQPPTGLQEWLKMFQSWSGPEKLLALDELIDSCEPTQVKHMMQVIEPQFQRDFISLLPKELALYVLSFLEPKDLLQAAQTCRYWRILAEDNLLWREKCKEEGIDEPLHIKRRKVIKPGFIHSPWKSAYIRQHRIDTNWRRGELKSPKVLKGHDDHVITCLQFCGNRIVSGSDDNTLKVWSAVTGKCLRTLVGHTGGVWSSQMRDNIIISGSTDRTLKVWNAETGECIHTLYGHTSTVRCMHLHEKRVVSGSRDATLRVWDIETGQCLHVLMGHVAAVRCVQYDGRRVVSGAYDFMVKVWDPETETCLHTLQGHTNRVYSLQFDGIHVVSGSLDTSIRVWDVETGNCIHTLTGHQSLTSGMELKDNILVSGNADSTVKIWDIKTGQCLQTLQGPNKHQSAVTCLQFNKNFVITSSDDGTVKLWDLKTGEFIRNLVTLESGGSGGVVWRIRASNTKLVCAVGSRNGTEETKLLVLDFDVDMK
TEAD-YAP block: TEAD-YAP interaction inhibition; HEK-TIYL cells, TEAD-Gal4/YAP UAS-luciferase luminescence; inhibition, % at 9.12 µM; hit rate 1.4% among 640,000; AID 1259422; in the data active means inhibition above about 32%;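 further: 0% = median of test compound wells and 100% = reference inhibitor wells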
GPR151 confirm: confirmation of human GPR151 activators | shares compounds with GPR151 activ | GPR151 PathHunter beta-arrestin cells, luminescence, 90 min; % of EA-reagent control over plate median | activation, % at 11.2 µM | 6,700 tested, under 10 active | AID 1508609;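 active means mean percent activation across replicates above the confirmation screen cutoff of 4.91%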
GPR119 ag: counter-screen for GPR151 activators: effect on human GPR119; shares compounds with GPR151 activ; GPR119 PathHunter beta-arrestin cells, luminescence, 90 min; 0 = compound-well median, 100 = enzyme-acceptor control; activation, % at 11.2 µM; hit rate 0.3% among 6,700;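 active means mean percent activation in the counterscreen above 29.09%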;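 further: counterscreen on off-target GPR119 to flag nonselective hits from the GPR151 activator screen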
Numbers without * were called inactive; . = no result given.

SMILES	MITF inh	GPR151 activ	FBW7 activator	TEAD-YAP block	GPR151 confirm	GPR119 ag
COc1ccccc1-c1cc(C(=O)N/N=C\c2ccccc2)[nH]n1	3	3	0	-3	.	.
O=[N+]([O-])c1ccc(Cl)c2c1C1C=CCC1C(c1ccccn1)N2 (stereo not given)	9	5.1*	-1	-5	0	10
CC(C(=O)OCC(=O)c1ccc(Br)cc1)N1C(=O)C2C3CCC(C3)C2C1=O (stereo not given)	4	-2	0	-16	.	.
O=C(Nc1ccc(I)cc1)Nc1ccc([N+](=O)[O-])cc1	19	1	0	3	.	.
COc1ccc(S(=O)(=O)N(CC(=O)N2CCC(C)CC2)Cc2ccccc2)cc1C	13	0	0	10	.	.
CCC(=O)N1CCN(c2ccc(NC(=O)c3ccco3)cc2)CC1	12	5.4*	0	-17	2	15
COc1ccc(Cc2n[nH]c(=O)c3ccccc23)cc1OC	-4	5.3*	0	-10	1	-5
CC(C)(C)c1nnc(Nc2cc(Cl)ccc2Cl)[nH]c1=O	1	5.7*	0	-6	1	5
CC(=O)N1CCc2cc(NS(=O)(=O)c3ccc4ccccc4c3)ccc21	8	5.0*	0	-5	1	3
CCOC(=O)C1=C(c2ccccc2)N=c2s/c(=C\c3cc(OC)ccc3OC)c(=O)n2C1c1ccc(Cl)cc1 (stereo not given)	-6	0	0	-4	.	.
CN1C(=O)CCC12CCN(Cc1c[nH]c3ccccc13)CC2	15	8.1*	0	-7	0	-1
COc1ccc(Br)cc1S(=O)(=O)N1CCN(c2ccc(N3CCCC3)nn2)CC1	3	7.7*	0	7	1	3
O=C(c1ccc(-c2cccc(Cl)c2Cl)o1)N1CCOCC1	10	7.3*	0	-77	0	-2
CCOc1ccc(CCNC(=O)CCc2c(C)nc3nc[nH]n3c2=O)cc1	-2	3	0	5	.	.
Cc1cc2nc(-c3cc(NC(=O)c4ccc(Cl)cc4)ccc3Cl)oc2cc1C	7	-1	0	8	.	.
Cc1ccc(-n2c(C)c3c(C)nnc(C)c3c2C)cc1N	-4	5.3*	0	-5	1	-3
CC(C)(C)c1ccc(C(=O)NC(=S)Nc2cc(-c3nc4ncccc4o3)ccc2Cl)cc1	-10	5.1*	0	-42	0	6
CC(=O)c1sc2nc(-c3ccc4c(c3)OCO4)cc(C(F)(F)F)c2c1N	7	-1	1	2	.	.
NC1(C(Cl)(Cl)Cl)Oc2ccc(Cl)cc2O1 (stereo not given)	46	9.9*	0	11	0	-3
Cc1ccccc1CN1CCC2(CCC(CNC(=O)Cn3cncn3)O2)CC1 (stereo not given)	18	1	0	0	.	.
CNc1ccccc1C(=O)OCC(=O)Nc1ccc(C#N)cc1	-8	-1	0	-11	.	.
COC(=O)c1c(NC(=O)c2ccc([N+](=O)[O-])cc2)sc(C(=O)N2CCOCC2)c1C	13	5.5*	0	-1	1	4
COc1ccc(C2CC(=O)C3=C(C2)NC(C)=C(C(=O)OC(C)C)C3c2cccc(Cl)c2Cl)cc1OC (stereo not given)	4	1	0	20	.	.
O=C1/C(=C/N(C(=O)c2cccc(Cl)c2)c2ccc(Cl)cc2)Sc2ccccc21	10	-1	0	-5	.	.
COc1ccccc1-n1c(=S)sc2c(=O)n(-c3ccccc3)c(SCC(=O)NC3CCCCC3)nc21	16	6.0*	0	-4	-1	-20
Nn1c(O)c(C2=c3cc(F)ccc3=NC2=O)sc1=S	3	6.0*	0	8	0	-11
Cc1cc(C)cc(NC(=O)CC2CC3CCC2C3)c1 (stereo not given)	0	8.7*	0	0	-1	-2
Cc1cc(C(=O)NN2CCOCC2)cs1	-8	0	0	0	.	.
O=C(O)C1CCCN1C(=O)NC1CCCCC1 (stereo not given)	12	4.9*	0	0	0	1
